# Measured values published in PubChem BioAssay (NCI).
# About 79,000 compounds went through this panel and 15% of them were active in at least one assay; those are over-represented in the sample as a whole. Values without a mark were called inactive. Active and inactive are the calls of the source. Cut-off read from the data, not from the text of the source: active = growth inhibition above about 70%; inactive = the rest.
# Assays:
# [1] = NCI Yeast Anticancer Drug Screen. Data for the rad52 strain (AID 147);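 note: 0% = growth of vehicle-treated control cultures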; conditions: S. cerevisiae rad52 mutant growth inhibition, stronger effect = higher value
# In short: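 Yeast strain carrying a DNA damage repair alteration was exposed to test compounds. Growth inhibition was measured relative to vehicle-treated controls.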
# [2] = NCI Yeast Anticancer Drug Screen. Data for the wt1 strain (AID 149);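 note: 0% = growth of vehicle-treated wt1 cultures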; conditions: S. cerevisiae wt1 strain (SPY 50644) growth inhibition, stronger effect = higher value
# In short: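 Measured: growth of wt1 yeast under compound versus vehicle treatment, reported as inhibition.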
# [3] = NCI Yeast Anticancer Drug Screen. Data for the rad50EPP+ strain (AID 151);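 note: 0% = growth of vehicle-treated control cultures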; conditions: S. cerevisiae rad50 mutant strain, stronger effect = higher value
# In short: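 Yeast strain carrying rad50 alteration (rad50EPP+) exposed to compounds; growth inhibition measured relative to vehicle-treated controls.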
# [4] = NCI Yeast Anticancer Drug Screen. Data for the mgt1 strain (AID 153); conditions: S. cerevisiae mgt1 mutant growth inhibition, stronger effect = higher value
# In short: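 Yeast mgt1 strain (DNA repair/cell-cycle alteration panel) exposed to compounds; growth inhibition measured relative to vehicle-treated controls.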
# [5] = NCI Yeast Anticancer Drug Screen. Data for the rad50 strain (AID 155);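 note: 0% = growth of vehicle-only cultures of the same strain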; conditions: S. cerevisiae rad50 strain growth inhibition, stronger effect = higher value
# In short: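 Growth of the mutant yeast was measured after compound exposure and referenced to vehicle-treated cultures.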
# [6] = NCI Yeast Anticancer Drug Screen. Data for the mec2-1 strain (AID 157); conditions: S. cerevisiae mec2-1 strain, stronger effect = higher value
# In short: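 mec2-1 yeast strain, carrying an alteration in DNA damage repair or cell cycle control, was exposed to compounds; growth inhibition was measured relative to vehicle-treated controls.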
# [7] = NCI Yeast Anticancer Drug Screen. Data for the rad14 strain (AID 159);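 note: 0% = growth of vehicle-treated control cultures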; conditions: S. cerevisiae rad14 strain growth inhibition, stronger effect = higher value
# In short: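 Here, inhibition of yeast growth was measured after compound exposure, using a strain with a genetic defect in DNA damage repair and vehicle-treated cultures as the reference.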
# [8] = NCI Yeast Anticancer Drug Screen. Data for the sgs1 mgt1 strain (AID 161);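 note: 0% = growth of cultures given vehicle only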; conditions: S. cerevisiae sgs1 mgt1 strain, stronger effect = higher value
# In short: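 Percent growth inhibition was derived by comparing compound-exposed mutant yeast with vehicle-exposed cultures. The strain carries alterations in DNA damage repair.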
# [9] = NCI Yeast Anticancer Drug Screen. Data for the CLN2oe strain (AID 163);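 note: 0% = growth of vehicle-only control cultures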; conditions: S. cerevisiae CLN2oe strain, stronger effect = higher value
# In short: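 Yeast cells carrying a defined cell-cycle control alteration were exposed to test compounds. Growth inhibition was scored against vehicle-treated control cultures.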
# [10] = NCI Yeast Anticancer Drug Screen. Data for the cln2 rad14 strain (AID 165);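 note: 0% = growth equal to vehicle treated cultures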; conditions: S. cerevisiae cln2 rad14 strain, stronger effect = higher value
# In short: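 Yeast carrying cln2 and rad14 alterations (cell cycle control and DNA damage repair) were exposed to compounds. Growth inhibition was measured against vehicle-treated controls.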
# [11] = NCI Yeast Anticancer Drug Screen. Data for the bub3 strain (AID 167); conditions: S. cerevisiae bub3 mutant strain, stronger effect = higher value
# In short: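 Whole-cell yeast assay. The mutant strain was incubated with compounds, and growth inhibition was determined by comparison with vehicle-treated cells.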
# [12] = NCI Yeast Anticancer Drug Screen. Data for the wt2 strain (AID 169);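 note: 0% = growth of vehicle-treated yeast cultures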; conditions: S. cerevisiae wt2 strain growth inhibition, stronger effect = higher value
# In short: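 Yeast cells were exposed to test compounds, and growth inhibition was measured relative to vehicle-treated controls.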
# [13] = NCI Yeast Anticancer Drug Screen. Data for the mlh1 strain (AID 171);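 note: 0% = growth of vehicle-treated control cultures of the same strain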; conditions: S. cerevisiae mlh1 strain growth inhibition, stronger effect = higher value
# In short: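 Yeast carrying a defined genetic alteration in DNA damage repair or cell cycle control were exposed to test compounds. Growth inhibition was measured relative to vehicle-treated controls.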
# [14] = NCI Yeast Anticancer Drug Screen. Data for the sgs1 strain (AID 173);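 note: 0% = growth of vehicle-only control cultures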; conditions: S. cerevisiae sgs1 mutant, stronger effect = higher value
# In short: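 Yeast mutant strains carrying defined defects in DNA damage repair or cell cycle control were exposed to test compounds. Growth inhibition was scored against vehicle-treated controls.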
# [15] = NCI Yeast Anticancer Drug Screen. Data for the mlh1 rad18 strain (AID 175); conditions: S. cerevisiae mlh1 rad18 strain growth inhibition, stronger effect = higher value
# In short: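 Growth inhibition of the yeast strain was measured after compound exposure and expressed relative to vehicle-treated controls. The strain carries defined defects in DNA damage repair.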
# [16] = NCI Yeast Anticancer Drug Screen. Data for the rad18 strain (AID 177); conditions: S. cerevisiae rad18 mutant growth inhibition, stronger effect = higher value
# In short: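 Yeast carrying a defined DNA damage repair alteration were exposed to compounds. Growth inhibition was expressed relative to vehicle-treated controls.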
# [17] = at 5.0 µM (retest, dose inferred, filed as 0.5)
# [18] = at 50.0 µM (retest, dose inferred, filed as 5.0)
structure (smiles),measurement,setting,value
CC(/C=C/c1ccccc1)=N\NC(N)=S,growth inhibition,[1]; at 1.2 µM,4%
same,growth inhibition,[1]; at 3.7 µM,16%
same,growth inhibition,[1]; at 11.0 µM,16%
same,growth inhibition,[1]; at 33.0 µM,24%
same,growth inhibition,[1]; at 100.0 µM,72% (active)
same,growth inhibition,[2]; at 1.2 µM,-8%
same,growth inhibition,[2]; at 3.7 µM,-5%
same,growth inhibition,[2]; at 11.0 µM,6%
same,growth inhibition,[2]; at 33.0 µM,17%
same,growth inhibition,[2]; at 100.0 µM,35%
same,growth inhibition,[3]; at 1.2 µM,-5%
same,growth inhibition,[3]; at 3.7 µM,6%
same,growth inhibition,[3]; at 11.0 µM,0%
same,growth inhibition,[3]; at 33.0 µM,-3%
same,growth inhibition,[3]; at 100.0 µM,48%
same,growth inhibition,[4]; at 1.2 µM,9%
same,growth inhibition,[4]; at 3.7 µM,13%
same,growth inhibition,[4]; at 11.0 µM,10%
same,growth inhibition,[4]; at 33.0 µM,29%
same,growth inhibition,[4]; at 100.0 µM,52%
same,growth inhibition,[5]; at 1.2 µM,14%
same,growth inhibition,[5]; at 3.7 µM,10%
same,growth inhibition,[5]; [17],24%
same,growth inhibition,[5]; at 11.0 µM,7%
same,growth inhibition,[5]; at 33.0 µM,93% (active)
same,growth inhibition,[5]; [18],60%
same,growth inhibition,[5]; at 50.0 µM,33.7%
same,growth inhibition,[5]; at 100.0 µM,97% (active)
same,growth inhibition,[6]; at 1.2 µM,-2%
same,growth inhibition,[6]; at 3.7 µM,5%
same,growth inhibition,[6]; [17],15%
same,growth inhibition,[6]; at 11.0 µM,-6%
same,growth inhibition,[6]; at 33.0 µM,4%
same,growth inhibition,[6]; [18],35%
same,growth inhibition,[6]; at 50.0 µM,62.5%
same,growth inhibition,[6]; at 100.0 µM,59%
same,growth inhibition,[7]; at 1.2 µM,-8%
same,growth inhibition,[7]; at 3.7 µM,2%
same,growth inhibition,[7]; at 11.0 µM,-17%
same,growth inhibition,[7]; at 33.0 µM,-15%
same,growth inhibition,[7]; at 100.0 µM,45%
same,growth inhibition,[8]; [17],58%
same,growth inhibition,[8]; [18],87% (active)
same,growth inhibition,[8]; at 50.0 µM,86.1% (active)
same,growth inhibition,[9]; at 1.2 µM,7%
same,growth inhibition,[9]; at 3.7 µM,20%
same,growth inhibition,[9]; at 11.0 µM,16%
same,growth inhibition,[9]; at 33.0 µM,25%
same,growth inhibition,[9]; at 100.0 µM,46%
same,growth inhibition,[10]; [17],-5%
same,growth inhibition,[10]; [18],15%
same,growth inhibition,[10]; at 50.0 µM,83% (active)
same,growth inhibition,[11]; at 1.2 µM,9%
same,growth inhibition,[11]; at 3.7 µM,-8%
same,growth inhibition,[11]; [17],18%
same,growth inhibition,[11]; at 11.0 µM,-2%
same,growth inhibition,[11]; at 33.0 µM,-8%
same,growth inhibition,[11]; [18],44%
same,growth inhibition,[11]; at 50.0 µM,83.5% (active)
same,growth inhibition,[11]; at 100.0 µM,13%
same,growth inhibition,[12]; at 1.2 µM,-46%
same,growth inhibition,[12]; at 3.7 µM,-38%
same,growth inhibition,[12]; at 11.0 µM,-43%
same,growth inhibition,[12]; at 33.0 µM,-9%
same,growth inhibition,[12]; at 100.0 µM,65%
same,growth inhibition,[13]; at 1.2 µM,5%
same,growth inhibition,[13]; at 3.7 µM,19%
same,growth inhibition,[13]; at 11.0 µM,20%
same,growth inhibition,[13]; at 33.0 µM,37%
same,growth inhibition,[13]; at 100.0 µM,58%
same,growth inhibition,[14]; at 1.2 µM,-3%
same,growth inhibition,[14]; at 3.7 µM,9%
same,growth inhibition,[14]; at 11.0 µM,13%
same,growth inhibition,[14]; at 33.0 µM,30%
same,growth inhibition,[14]; at 100.0 µM,68%
same,growth inhibition,[15]; [17],49%
same,growth inhibition,[15]; [18],77% (active)
same,growth inhibition,[15]; at 50.0 µM,58.8%
same,growth inhibition,[16]; at 1.2 µM,9%
same,growth inhibition,[16]; at 3.7 µM,11%
same,growth inhibition,[16]; at 11.0 µM,33%
same,growth inhibition,[16]; at 33.0 µM,67%
same,growth inhibition,[16]; at 100.0 µM,94% (active)
Cc1cc2cc3cc(C)c(N)cc3nc2cc1N,growth inhibition,[1]; at 1.2 µM,-6%
same,growth inhibition,[1]; at 3.7 µM,-1%
same,growth inhibition,[1]; at 11.0 µM,-7%
same,growth inhibition,[1]; at 33.0 µM,77% (active)
same,growth inhibition,[1]; at 100.0 µM,96% (active)
same,growth inhibition,[2]; at 1.2 µM,-18%
same,growth inhibition,[2]; at 3.7 µM,-8%
same,growth inhibition,[2]; at 11.0 µM,-6%
same,growth inhibition,[2]; at 33.0 µM,56%
same,growth inhibition,[2]; at 100.0 µM,89% (active)
same,growth inhibition,[3]; at 1.2 µM,-10%
same,growth inhibition,[3]; at 3.7 µM,20%
same,growth inhibition,[3]; at 11.0 µM,37%
same,growth inhibition,[3]; at 33.0 µM,71% (active)
same,growth inhibition,[3]; at 100.0 µM,84% (active)
same,growth inhibition,[4]; at 1.2 µM,-61%
same,growth inhibition,[4]; at 3.7 µM,-60%
same,growth inhibition,[4]; at 11.0 µM,-28%
same,growth inhibition,[4]; at 33.0 µM,68%
same,growth inhibition,[4]; at 100.0 µM,94% (active)
same,growth inhibition,[5]; at 1.2 µM,-9%
same,growth inhibition,[5]; at 3.7 µM,-18%
same,growth inhibition,[5]; [17],94% (active)
same,growth inhibition,[5]; at 11.0 µM,27%
same,growth inhibition,[5]; at 33.0 µM,86% (active)
same,growth inhibition,[5]; [18],99% (active)
same,growth inhibition,[5]; at 50.0 µM,81.8% (active)
same,growth inhibition,[5]; at 100.0 µM,96% (active)
same,growth inhibition,[6]; at 1.2 µM,-18%
same,growth inhibition,[6]; at 3.7 µM,-5%
same,growth inhibition,[6]; [17],78% (active)
same,growth inhibition,[6]; at 11.0 µM,13%
same,growth inhibition,[6]; at 33.0 µM,82% (active)
same,growth inhibition,[6]; [18],98% (active)
same,growth inhibition,[6]; at 50.0 µM,75.5% (active)
same,growth inhibition,[6]; at 100.0 µM,97% (active)
same,growth inhibition,[7]; at 1.2 µM,-7%
same,growth inhibition,[7]; at 3.7 µM,-23%
same,growth inhibition,[7]; at 11.0 µM,5%
same,growth inhibition,[7]; at 33.0 µM,70% (active)
same,growth inhibition,[7]; at 100.0 µM,92% (active)
same,growth inhibition,[8]; [17],16%
same,growth inhibition,[8]; [18],98% (active)
same,growth inhibition,[8]; at 50.0 µM,85.2% (active)
same,growth inhibition,[9]; at 1.2 µM,-1%
same,growth inhibition,[9]; at 3.7 µM,8%
same,growth inhibition,[9]; at 11.0 µM,17%
same,growth inhibition,[9]; at 33.0 µM,46%
same,growth inhibition,[9]; at 100.0 µM,83% (active)
same,growth inhibition,[10]; [17],34%
same,growth inhibition,[10]; [18],98% (active)
same,growth inhibition,[10]; at 50.0 µM,46.8%
same,growth inhibition,[11]; at 1.2 µM,-20%
same,growth inhibition,[11]; at 3.7 µM,-5%
same,growth inhibition,[11]; [17],23%
same,growth inhibition,[11]; at 11.0 µM,8%
same,growth inhibition,[11]; at 33.0 µM,69%
same,growth inhibition,[11]; [18],96% (active)
same,growth inhibition,[11]; at 50.0 µM,77.8% (active)
same,growth inhibition,[11]; at 100.0 µM,92% (active)
same,growth inhibition,[12]; at 1.2 µM,-7%
same,growth inhibition,[12]; at 3.7 µM,-12%
same,growth inhibition,[12]; at 11.0 µM,2%
same,growth inhibition,[12]; at 33.0 µM,56%
same,growth inhibition,[12]; at 100.0 µM,94% (active)
same,growth inhibition,[13]; at 1.2 µM,-10%
same,growth inhibition,[13]; at 3.7 µM,3%
same,growth inhibition,[13]; at 11.0 µM,24%
same,growth inhibition,[13]; at 33.0 µM,79% (active)
same,growth inhibition,[13]; at 100.0 µM,95% (active)
same,growth inhibition,[14]; at 1.2 µM,-43%
same,growth inhibition,[14]; at 3.7 µM,-21%
same,growth inhibition,[14]; at 11.0 µM,0%
same,growth inhibition,[14]; at 33.0 µM,66%
same,growth inhibition,[14]; at 100.0 µM,91% (active)
same,growth inhibition,[15]; [17],94% (active)
same,growth inhibition,[15]; [18],99% (active)
same,growth inhibition,[15]; at 50.0 µM,81.8% (active)
same,growth inhibition,[16]; at 1.2 µM,-37%
same,growth inhibition,[16]; at 3.7 µM,-25%
same,growth inhibition,[16]; at 11.0 µM,-11%
same,growth inhibition,[16]; at 33.0 µM,67%
same,growth inhibition,[16]; at 100.0 µM,92% (active)
